The results in this text go back to PubChem BioAssay (NCI).

Values joined by “and” are separate entries in the source; they are usually repeats but may differ in a detail not shown here. Equal values may be shown once. The panel holds about 83,000 compounds, 20% with a hit somewhere; the sample as a whole holds those more often.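 Interpretation: 100, growth as untreated; towards 0, rising growth inhibition; 0, no net growth; 0 to -100, cell death. Compounds scoring below 10 were considered active.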 A number with no mark means an inactive call. Active and inactive are the calls of the source.

Holding throughout (assay): NCI-60 one-dose screen, 48 h (100 = growth as untreated, 0 = no growth, -100 = all killed)
Test [1] deals with SR leukemia.
Test [2] concerns RPMI-8226 leukemia.
Test [3] concerns OVCAR-8 ovarian.
Test [4] concerns OVCAR-5 ovarian.
Test [5] deals with OVCAR-4 ovarian.
Test [6] concerns SK-OV-3 ovarian.
Test [7] deals with IGROV1 ovarian.
In test [8] the test system is OVCAR-3 ovarian.
Test [9] has as its system HS 578T breast. As to conditions: 10 µM unless noted.
Test [10] relates to NCI/ADR-RES ovarian.

With `COc1cc(-c2nc(SCCC(C)C)nc(Nc3ccc(F)cc3)c2C#N)cc(OC)c1OC`, the growth was 73.1% in test [1] (10 µM unless noted); 91.2% in [2] (10 µM unless noted); 40.7% in test [3] (10 µM unless noted); 95% in [4] (10 µM unless noted); 2.39% (active) in [5] (10 µM unless noted); 47.3% in [6] (10 µM unless noted). Moreover, the growth in [7] (10 µM unless noted) was 69.6%; in [8] (10 µM unless noted), 19.8%; in [9] it was 50.1%.

With `CC(=NCc1ccccc1)c1ccc(O)cc1O`, the growth is 93.5% in [1] (10 µM unless noted); 96.6% in test [2] (10 µM unless noted); 103% in test [3] (10 µM unless noted); 104% in test [4] (10 µM unless noted); 101% in [5] (10 µM unless noted); 103% in test [6] (10 µM unless noted). Besides, the growth was 105% in [7] (10 µM unless noted), 103% in test [8] (10 µM unless noted) and 112% in test [9].

As for `O=C1/C(=C/c2ccc(-c3cccc(C(F)(F)F)c3)o2)SC(=S)N1CCc1ccc(O)cc1`, the growth in [1] (10 µM unless noted) was 32.5%; in test [2] (10 µM unless noted), 68.3%; in [3] (10 µM unless noted), 15.2%; in test [4] (10 µM unless noted), 82.7%; in test [5] (10 µM unless noted), 48.5%; in test [6] (10 µM unless noted), 85.4%. Further, the values for the growth in [7] (10 µM unless noted), in test [8] (10 µM unless noted) and in [9] were 48.8%, 63.4% and 69.4%, respectively.

For the compound `Nc1nc(Cl)nc2c1ncn2C1OC(CO)C(O)C1O` (configuration not stated), the growth in test [1] (10 µM unless noted) is 56.8%; in test [2] (10 µM unless noted) it was 104% and 96.1%; in test [3] (10 µM unless noted), 22.9% and 29.3%; in test [4] (10 µM unless noted), 90% and 105%; in test [5] (10 µM unless noted), 94.4% and 87%; in test [6] (10 µM unless noted), 41.3% and 68.1%. The growth in [7] (10 µM unless noted) was 78.9% and 75.1%; in test [8] (10 µM unless noted), 86.9%.

In the case of `COc1ccc(C(=O)/C=C/c2ccc(OCc3cccc(C(F)(F)F)c3)c(OC)c2)cc1OC`, the growth was 36.8% in test [1] (10 µM); 5.42% (active) in test [1] (100 µM); 29.7% in test [2] (10 µM); -0.397% (active) in test [2] (100 µM); 67.1% in test [3] (10 µM); 4.75% (active) in test [3] (100 µM). The growth in test [4] (10 µM) was 109%; in test [4] (100 µM), 51.5%; in [5] (10 µM), 74.9%; in [5] (100 µM), 20.3%; in test [6] (10 µM) it was 88.7%; in [6] (100 µM), 20%. In addition, the growth in [7] (10 µM) was 93.6%; in test [7] (100 µM), 5.18% (active); in test [8] (10 µM), 79.8%; in [8] (100 µM), -10.3% (active); in test [10] (10 µM), 71.4%; in [10] (100 µM), -6.47% (active).

`CCOC(=O)C1=C(C)N=C2SC=C(c3ccc(F)cc3)N2[C@H]1c1cn(-c2ccccc2)nc1-c1ccc(Cl)cc1`: the growth was 88% in test [1] (10 µM unless noted); 88.4% in [2] (10 µM unless noted); 92% in [3] (10 µM unless noted); 91.9% in test [4] (10 µM unless noted); 102% in test [5] (10 µM unless noted); 87.8% in test [6] (10 µM unless noted). Further, the growth is 96.7% in test [7] (10 µM unless noted), 114% in [8] (10 µM unless noted) and 101% in test [9].

On to `CC(=O)N1N=C(c2ccc(F)cc2)CC1c1sc(N(C)Cc2ccccc2)nc1Cl` (configuration not stated), for which the growth in [1] (10 µM unless noted) is 94.6%; in [2] (10 µM unless noted) it was 75.2%; in test [3] (10 µM unless noted) it was 105%; in test [4] (10 µM unless noted) it was 109%; in test [5] (10 µM unless noted), 88.7%; in test [6] (10 µM unless noted), 101%. Moreover, the growth in test [7] (10 µM unless noted) was 96%; in test [8] (10 µM unless noted), 101%; in test [9], 109%; in [10] (10 µM unless noted) it was 92%.

Consider `CCN(c1cc(-c2ccc(CN3CCC(/C=C/S(=O)(=O)c4ccccc4)CC3)cc2)cc(C(=O)NCc2c(C)cc(C)[nH]c2=O)c1C)C1CCOCC1`, for which the growth in test [1] (10 µM unless noted) was 17.9%; in test [2] (10 µM unless noted), 19.2%; in test [3] (10 µM unless noted) it was 75%; in test [4] (10 µM unless noted), 90.3%; in test [5] (10 µM unless noted), 73%; in test [6] (10 µM unless noted), 86.2%. The growth in [7] (10 µM unless noted) was 53.7%; in [8] (10 µM unless noted), 77.3%; in [9], 62.2%; in test [10] (10 µM unless noted), 73.7%.

Consider `CCCN1C(=O)/C(=c2\sc3n(c2=O)C2C(NN=3)N(CC)C(=O)N2CC)c2ccccc21` (configuration not stated), for which the growth in test [1] (10 µM unless noted) was 17%; in [2] (10 µM unless noted), 21.9%; in [3] (10 µM unless noted) it was 7.65% (active); in test [4] (10 µM unless noted) it was 27.5%; in test [5] (10 µM unless noted) it was 48.8%; in test [6] (10 µM unless noted), 43.7%. Moreover, the growth in test [7] (10 µM unless noted) was 16%; in test [8] (10 µM unless noted), 12.4%; in test [9] it was 16.8%; in test [10] (10 µM unless noted), 0.109% (active).

`CN1CCN(Cc2ccc(NC(=O)c3cccc(C#Cc4c(N)ncc5ccc(F)cc45)c3)cc2C(F)(F)F)CC1`: the growth in test [1] (10 µM unless noted) was -24.6% (active); in test [2] (10 µM unless noted), -33.6% (active); in test [3] (10 µM unless noted), -51.5% (active); in test [4] (10 µM unless noted) it was -57.7% (active); in test [5] (10 µM unless noted), -47.6% (active); in [6] (10 µM unless noted), 6.69% (active). In addition, the growth is -42.4% (active) in test [7] (10 µM unless noted), -57.4% (active) in [8] (10 µM unless noted), -37.9% (active) in test [9] and -44.7% (active) in test [10] (10 µM unless noted).

On to `CCCc1cc(C(N)=S)ccn1`, for which the growth was 104% in test [1] (10 µM unless noted); 120% in [2] (10 µM unless noted); 99.3% in test [3] (10 µM unless noted); 105% in test [4] (10 µM unless noted); 110% in [5] (10 µM unless noted); 100% in test [6] (10 µM unless noted). For the same compound, the growth was 105% in test [7] (10 µM unless noted), 115% in test [8] (10 µM unless noted), 125% in test [9] and 87.8% in test [10] (10 µM unless noted).

Take `O=C(CC1(O)C(=O)Nc2ccc(Br)cc21)c1ccc(Cl)cc1` (configuration not stated): the growth in test [1] (10 µM unless noted) is 103%; in test [2] (10 µM unless noted), 96.7%; in [3] (10 µM unless noted), 96.6%; in test [4] (10 µM unless noted), 124%; in [5] (10 µM unless noted) it was 97%; in test [6] (10 µM unless noted), 88.3%. Moreover, the growth in test [7] (10 µM unless noted) is 93.2%; in [8] (10 µM unless noted), 102%; in [9] it was 91.7%; in test [10] (10 µM unless noted), 104%.

Turning to `COc1ccc(CCNC(=O)COc2cc3c(Nc4ccc(F)c(Cl)c4)ncnc3cc2OC)cc1OC`, the growth in test [1] (10 µM unless noted) is 82.3%; in test [2] (10 µM unless noted), 90.1%; in test [3] (10 µM unless noted), 103%; in test [4] (10 µM unless noted), 65.4%; in test [5] (10 µM unless noted), 92.4%; in test [6] (10 µM unless noted), 89.8%. Further, the growth in test [7] (10 µM unless noted) is 46.3%; in test [8] (10 µM unless noted), 82.8%; in [9], 92.4%; in test [10] (10 µM unless noted), 85.6%.
